# Several values for one entry are separate records, joined by “and”; a condition that tells them apart may be missing. Equal entries are not always repeated. About 3,700 (1%) of roughly 360,000 compounds were called active. This is one part of a sample in which actives are shown more often than they occur. A number with no mark means an inactive call. Cut-off read from the data, not from the text of the source: active = activation above about 30%; inactive = the rest.
# Biological target: D(1A) dopamine receptor (Homo sapiens) (UniProt P21728)
# Sequence (P21728 whole entry, looked up): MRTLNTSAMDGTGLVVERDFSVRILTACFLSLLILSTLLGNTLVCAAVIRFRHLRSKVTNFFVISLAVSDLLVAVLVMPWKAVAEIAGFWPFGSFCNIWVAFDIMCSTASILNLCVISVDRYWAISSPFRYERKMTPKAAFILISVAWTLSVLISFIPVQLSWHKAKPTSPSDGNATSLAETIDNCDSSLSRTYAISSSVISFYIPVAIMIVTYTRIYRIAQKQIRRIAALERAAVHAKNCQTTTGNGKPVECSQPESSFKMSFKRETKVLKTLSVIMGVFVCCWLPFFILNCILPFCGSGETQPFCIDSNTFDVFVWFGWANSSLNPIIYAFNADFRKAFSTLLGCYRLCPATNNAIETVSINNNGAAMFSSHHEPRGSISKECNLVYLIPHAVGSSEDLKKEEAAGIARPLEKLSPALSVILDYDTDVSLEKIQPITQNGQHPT
# Test: Allosteric Agonists of the Human D1 Dopamine Receptor: qHTS; note: 0% is about no effect
# Conditions: HEK293 T-REx D1 cells, calcium flux, agonist mode; at 2 µM; active compounds read high
# Procedure, shortened: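 Agonism was scored from calcium flux recorded over 180 s (1 read/s) after pintool compound addition, following a 10-cycle baseline. Cells were inducible force-coupled HEK293 TREx D1, plated overnight at 30 C and loaded with no-wash calcium dye.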
row,SMILES,activation
1,COc1ccc(CCNC(=O)CCCn2c(=O)c3ccccc3n(Cc3ccc(C)cc3)c2=O)cc1OC,-2.01%
2,Cc1c(Cl)cccc1NC(=O)C1CCCN(C(=O)c2cnn(-c3ccccc3)c2-n2cccc2)C1 (stereo unspecified),4.43%
3,O=C(NCCCO)c1nn(-c2ccc(Cl)cc2)nc1CO,-0.511%
4,CCOc1ccc(CNC(=O)c2ccc(CS(=O)c3ccccc3)o2)cc1 (stereo unspecified),0.22%
5,Cc1ccccc1CSc1nnc(-c2ccccc2)c(=O)[nH]1,0.158%
6,COc1ccc(OCC(O)CNCCNc2nccc(C(F)(F)F)n2)cc1 (stereo unspecified),1.81%
7,COc1ccc(/C=C(/NC(=O)c2ccco2)C(=O)Nc2ccc(C(C)=O)cc2)cc1,-0.901%
8,COc1ccc(-n2ccnc(NCCc3ccc(Cl)cc3)c2=O)cc1OC,1.51%
9,COc1ccc(S(=O)(=O)NCc2cccn2Cc2cccc(C)c2)cc1Cl,33.8% (active)
10,Cc1cccc(N2CCN(C(=O)CCSCc3ccccc3F)CC2)c1C,1.3%
11,COc1ccc(S(=O)(=O)NCc2cccn2Cc2cccc(C)c2)cc1,23.9%
12,CCc1cc2c(-c3ccccc3)cc(=O)oc2c2c1OCN(Cc1ccc(C)cc1)C2,10.6%
13,CCOc1ccccc1CNC(=O)C1CCCN(S(=O)(=O)c2ccc3c(ccn3C)c2)C1 (stereo unspecified),4.08%
14,CC(O)CNCCOc1cccc(Oc2ccccc2)c1 (stereo unspecified),4.04%
15,COC(=O)c1cc(S(=O)(=O)NCC2CCN(Cc3ccc(Cl)cc3)CC2)cn1C,35.7% (active)
16,O=C(/C=C(O)/C=C/c1ccc(O)cc1)/C=C/c1ccc(O)cc1,432% (active)
17,CCCn1c(=O)c(-c2ccccc2)c(O)c2ccccc21,0.534%
18,COC(=O)c1ccc(NC(=O)c2cc(S(=O)(=O)N3CCC(C)CC3)cn2C)cc1,6.51%
19,O=C(N/N=C/c1sc(N2CCCCC2)nc1-c1cccs1)c1cccnc1,32.8% (active)
20,COc1cc(OC)cc(C(=O)Nc2cc3nn(-c4ccccc4)nc3cc2Cl)c1,0.0669%
21,CCCCN(CC)C(=O)c1c[nH]c2ccc(S(=O)(=O)Nc3cccc(OC)c3)cc2c1=O,1.98%

row,SMILES,activation
1,CCN(CC)CCN(C(=O)c1ccc(N2C(=O)CCC2=O)cc1)c1nc2cc3c(cc2s1)OCO3,5.63%
2,CCc1ccc(C2CC(=O)c3c([nH]c(C(=O)OCc4ccc(C)cc4)c3C)C2)cc1 (stereo unspecified),3.18%
3,CCOc1ccc(C(=O)NC2CCN(C(=O)Nc3ccccc3OC)CC2)cc1,0.137%
4,COc1cc(OC)c(-n2cc(-c3ccc(Cl)cc3)[nH]c2=O)cc1Cl,87.1% (active)
5,Cc1ccc(NC(=O)CN2C(=O)NC(C)(c3ccc(Cl)cc3)C2=O)c(Br)c1 (stereo unspecified),37.2% (active)
6,COc1ccccc1Nc1cc(C(=O)NCCCN(C)C2CCCCC2)c2ccccc2n1,183% (active)
7,Cc1ccc(Cl)cc1NC(=O)/C(C#N)=C\c1cn(Cc2ccc(F)cc2)c2ccccc12,6.19%
8,C=CCC1=C/C(=C\c2c(N)n3nc(CC(=O)N4CCOCC4)sc3nc2=O)C=C(OC)C1=O,38.1% (active)
9,COc1cc(NC(=O)c2cc3ccc4cccnc4c3[nH]2)cc(OC)c1OC,-0.0279%
10,CCc1ccccc1NC(=O)c1cc(-c2ccc3c(c2)OCO3)on1,1.41% and 1.39%
11,CCOc1ccc2nc(N3CCCC(C(=O)Nc4cc(C)ccc4C)C3)sc2c1 (stereo unspecified),-0.891%
12,CC(=O)Oc1ccccc1C(=O)Nc1ncc([N+](=O)[O-])s1,32.6% (active)
13,CCOc1ccc(Cn2nnc(C(=O)NCc3ccccc3)c2N)cc1,36.7% (active)
14,O=C(Nc1ccccc1)N1CCC(C(=O)N2CCN(Cc3ccccc3)CC2)CC1,0.0463%
15,CCc1ccc(CNC(=O)c2ccc(CS(=O)c3ccc(Br)cc3)o2)cc1 (stereo unspecified),2.59%
16,O=C(CCN1C(=O)COc2ccccc21)NCCCN1CCN(c2ccc(F)cc2)CC1,-0.0538%
17,COc1ccc(Cn2ccn(CC(=O)Nc3cc(C)ccc3C)c(=O)c2=O)cc1,18.9%
18,Cc1ccc(CNC(=O)Cn2c(=O)ccc3cc(S(=O)(=O)N4CCCC4)ccc32)cc1,-0.173%
19,Cc1cccc(NC(=O)N2CCN(C)c3ncccc32)c1C,33.9% (active)
20,Oc1ccccc1-c1nc(/C=C/c2ccc(F)cc2)no1,5.78%
21,CCOc1ccc(NC(=O)c2cn(C3CCCCC3)c(=O)c3c2c2ccccc2n3C)cc1,2.25%

row,SMILES,activation
1,Cc1ccccc1NC(=O)CSC1=NCCN1,1.9%
2,COC1=C/C(=C/c2c(N)n3nc(CC(=O)N4CCOCC4)sc3nc2=O)C=CC1=O,8.23%
3,Cc1ccc2[nH]cc(CCNC(=O)C3CCCCC3)c2c1,5.96%
4,COC(=O)c1ccccc1NC(=O)CN(Cc1ccc(Cl)cc1)S(C)(=O)=O,3.99%
5,COc1cccc(-c2ccc3c(c2)S(=O)(=O)c2cccc(C(=O)O)c2C3=O)c1OC,0.629%
6,O=C(NCCCN1CCOCC1)c1ccc2c(c1)N(Cc1cccc(F)c1)C(=O)c1ccccc1S2,37.5% (active)
7,COc1cc(OC)c(NC(=O)c2cc(S(=O)(=O)N3CCCC3)cn2C)cc1Cl,0.318%
8,CCC(O)C1CCN(Cc2cn(-c3ccc(OC)cc3)nc2-c2cccc(F)c2)CC1 (stereo unspecified),34.2% (active)
9,COc1ccc(-c2nc(CN3CCC(C(=O)NCc4ccccc4)CC3)c(C)o2)cc1OC,-1.51%
10,N#CC1(NC(=O)COC(=O)CCN=C2NS(=O)(=O)c3ccccc32)CCCCC1,4.55%
11,CCOc1ccc(S(=O)(=O)c2cn(Cc3ccccc3)c3ccc(OCC)cc3c2=O)cc1,1.46%
12,C=CCSc1nsc(NC(=O)Nc2cccc(C(C)=O)c2)n1,34.2% (active)
13,CCCn1c(=N)n(CC(O)COc2ccccc2OC)c2ccccc21 (stereo unspecified),-0.594%
14,COc1cccc(CN(C)CC(O)COC(c2ccccc2)c2ccccc2C)c1 (stereo unspecified),5.2%
15,COc1ccc(-n2cc(CNC3CCOCC3)c(-c3cccc(F)c3)n2)cc1,14.3%
16,CCN(Cc1ccccc1)C(=O)c1cn(-c2cccc(OC)c2)c(=O)c2ccccc12,0.204%
17,CCc1c(C)sc(NC(=O)C2c3ccccc3Oc3ccccc32)c1C(=O)OC(C)C,-0.651%
18,COc1ccc(-c2nc3ccccc3s2)cc1NC(=O)COc1ccccc1C,-0.142%
19,CCOC(=O)N1CCc2c(sc(NCc3cccc(F)c3)c2C(=O)Nc2ccccc2OCC)C1,-1.06%
20,COc1ccccc1OCCC(=O)OCC(=O)NCc1ccccc1,-0.432%
21,O=C(CSc1nc2ccccc2nc1Cc1ccccc1)N1CCCCC1,4.62%

row,SMILES,activation
1,O=c1c(NCc2cccs2)nccn1-c1ccccc1,2.15%
2,Cc1cc(OCC(=O)NCC2(N(C)C)CCCCC2)cc(C)c1Cl,9.34%
3,Cc1ccc2ccc3c(c2n1)NS(=O)(=O)c1ccccc1-3,-0.466%
4,Cc1cc(C)c(-c2n[nH]c3c2C(c2ccccc2F)N(CCO)C3=O)c(O)c1 (stereo unspecified),-0.0969%
5,CCCCNC(=O)c1c[nH]c2ccc(S(=O)(=O)Nc3ccc(OCC)cc3)cc2c1=O,5.78%
6,COc1ccc(CCn2cc3c(c2-c2ccc(Br)cc2)c(=O)n(C)c(=O)n3C)cc1OC,0.633%
7,Cc1cccc(N2CCN(S(=O)(=O)c3ccc4[nH]c5c(c4c3)CCCCC5)CC2)c1C,2.57%
8,Cc1nn(CCOc2ccccc2)c(=O)n1-c1ccccc1F,1.91%
9,CSCCC(NC(=O)COc1ccccc1)C(=O)OCCOc1ccc(Br)cc1 (stereo unspecified),30.8% (active)
10,Cc1ccc(Nc2c(-c3ccc(N(C)C)cc3)nc3nc[nH]n23)cc1,39.9% (active)
11,Cc1ccc(C(=O)OCC(=O)Nc2ccc(Cl)cn2)cc1S(=O)(=O)N1CCOCC1,5.99%
12,COc1cc(CNCCSc2nnnn2C)ccc1OCc1c(F)cccc1Cl,5.58%
13,COCc1cc(C)nc(SCC(=O)Nc2cccc(C)c2)c1C#N,1.7%
14,O=S(=O)(NCC(c1ccco1)N1CCOCC1)c1cc(F)ccc1F (stereo unspecified),-2.87%
15,COc1ccc(-c2nc3ccc(C(=O)NCc4ccc(C)cc4)cc3nc2-c2ccc(OC)cc2)cc1,-0.317%
16,Cc1ccc(-c2nn(CCC(=O)Nc3ccc(OC(F)(F)F)cc3)c(=O)c3ccccc23)cc1,1.41%
17,COc1ccc(CN2CCC(n3nccc3NC(=O)CCCc3ccccc3)CC2)cc1C,37.7% (active)
18,CCc1ccc(NC(=O)C2CCCN2S(=O)(=O)c2ccc3nc(-c4ccccc4)[nH]c3c2)cc1 (stereo unspecified),0.736%

# — PubChem BioAssay AID504660 (National Center for Advancing Translational Sciences (NCATS), 2011)
